Cycloheximide cs: counter-screen hit for Shiga toxin inhibitors, cycloheximide. cell reporter, cycloheximide protein synthesis inhibition counterscreen. max response, %. hit rate 12% among 300,000. AID 2314; in the data active means max response mostly above about 13%, no sharp cut-off; inactive means mostly below about 14%; further: read at 38.3 µM for the half of the compounds with a filed dose; 0% is about no effect
Pf growth 48h: inhibits P. falciparum growth in the first generation, 48 h | hit rate 5.9% among 310,000 | P. falciparum luciferase growth in erythrocytes, 48 h | Potency, µM (titrated, usually from 28.7 µM), for the others: at the highest dose activity change, negative = inhibition, hits mostly inhibitors; further: potency means the concentration at half of the fitted maximal effect; on the % scale 0 is the no-effect control and ±100 the full control effect
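First compound was added to culture medium, then infected red cells at 0.1% parasitemia and 2% hematocrit (final). After incubation at 37 C under 5% CO2, luciferase detection reagent was dispensed and light output recorded.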
Shiga inhibitor: Shiga toxin inhibition; AID 2315; Vero cells, Shiga toxin protein synthesis inhibition reporter; hit rate 9.2% among 290,000; inhibition, % at 38.7 µM; in the data active means inhibition mostly above about 28%, no sharp cut-off; inactive means mostly below about 43%; further: 0% is about no effect
Pf growth 96h: P. falciparum growth inhibition at 96 hours; hit rate 6.9% among 320,000; Potency, µM (highest dose often 28.7 µM), for the others: at the top dose activity change, negative = inhibition, most hits filed as inhibitors; P. falciparum luciferase reporter growth, 96 h; AID 504834; further: potency means the concentration at half of the fitted maximal effect; on the % scale 0 is the no-effect control and ±100 the full control effect
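Compounds incubated with erythrocytes infected by luciferase-expressing P. falciparum (2% hematocrit, 0.05% parasitemia final) for 96 hours, 37 C in 5% CO2. Growth inhibition scored as decreased luciferase luminescence.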
HCMV inh: blocks human cytomegalovirus replication; HFF cells, HCMV-luciferase reporter, 72 h; active compounds read low; activity change, negative = inhibition, % at 57.5 µM; AID 1259415; hit rate 4.5% among 410,000; in the data active means activity change below about -60%; inconclusive means no clear call, values can overlap the other calls; inactive means above about -39%; further: on the % scale 0 is the no-effect control and ±100 the full control effect
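Human foreskin fibroblasts infected with luciferase-reporter HCMV at MOI 1 PFU/cell, compounds at two doses. Luciferase measured 72 h post infection; normalized to buffer-only basal and Salinomycin (10uM) controls.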
* = called active by the depositor; ! = not confirmed by another sample. Hits are enriched below; roughly 20% of the tested compounds scored in any of these assays. Unless noted, the call rests on the fitted dose curve; in most records, active means well fitted inhibition curve with a large enough effect; inconclusive means small, poorly fitted or top-dose-only effect, or another doubt; inactive means no such curve, though single readings can be large or run the other way.

How did c1ccc(N2CCN(Cc3ccnc4ccccc34)CC2)cc1 do in these assays?
Cycloheximide cs: 1.0; Pf growth 48h: -17.1%; Shiga inhibitor: -2.5; Pf growth 96h: -2.2%; HCMV inh: -83.0*

What do the screens show for `CCCNC(=O)Cn1c(=O)oc2cc(S(=O)(=O)N3CC(C)CC(C)C3)ccc21` (stereo not given)?
Cycloheximide cs: -0.7; Pf growth 48h: inconclusive; Shiga inhibitor: 9.3; Pf growth 96h: 3.2%; HCMV inh: 5.2

Results for COC(=O)CCc1c(C)[nH]c(=S)[nH]c1=O ?
Cycloheximide cs: 1.4; Pf growth 48h: 7.2%; Shiga inhibitor: -9.3; Pf growth 96h: inconclusive; HCMV inh: 43.3

Results for Cc1ccc(CNC(=O)c2c[nH]c3ccc(S(=O)(=O)Nc4ccc(C(C)C)cc4)cc3c2=O)cc1 ?
HCMV inh: 0.0

What do the screens show for `Cc1cccc(C(O)c2ncc(-c3ccccc3F)[nH]2)c1C` (stereo not given)?
HCMV inh: 37.5

How did c1ccc(C2[C@H]3CN(CC4CCCCC4)[C@H](c4ccccc4)C34CC2(c2cccnc2)C4)cc1 (stereo not given in full) do in these assays?
Cycloheximide cs: -2.3; Pf growth 48h: 4.15µM*; Shiga inhibitor: -3.6; Pf growth 96h: inconclusive; HCMV inh: -22.3

How did O=C(Nc1cccc(C(=O)N2CCCCC2)c1)c1nsc2ccccc12 do in these assays?
HCMV inh: 38.6

How did O=C(NC(=S)Nc1ccc2c(c1)OCCO2)c1ccccc1 do in these assays?
Cycloheximide cs: 55.4*; Pf growth 48h: -10.4%; Shiga inhibitor: 73.2*; Pf growth 96h: 15.5%; HCMV inh: 70.5

What do the screens show for `Cc1ccc2oc(=O)n(CCCOc3ccccc3C)c2c1`?
Cycloheximide cs: 15.7*; Pf growth 48h: 23.4%; Shiga inhibitor: 44.8*; Pf growth 96h: -1.1%; HCMV inh: -17.0

What do the screens show for `CCCCC(=O)Nc1nc(C)c(-c2csc(Nc3cc(Cl)ccc3OC)n2)s1`?
Cycloheximide cs: 2.8; Pf growth 48h: 8.28µM*; Shiga inhibitor: 52.4; Pf growth 96h: 4.65µM*; HCMV inh: 34.3

How did Cc1c(C(=O)OCC(=O)N2CCCC2)cccc1[N+](=O)[O-] do in these assays?
Cycloheximide cs: 13.3; Pf growth 48h: 31.4%; Shiga inhibitor: 41.5; Pf growth 96h: 18.0%; HCMV inh: 23.5

Results for CC(C)CCNC(=O)c1cc(S(=O)(=O)N2CCC3(CC2)OCCO3)ccc1F ?
HCMV inh: -25.2

Results for Cc1nn(S(=O)(=O)c2ccccc2)c(C)c1Sc1ccc([N+](=O)[O-])cc1 ?
Cycloheximide cs: -1.5; Pf growth 48h: inconclusive; Shiga inhibitor: -8.1; Pf growth 96h: inconclusive; HCMV inh: -85.3*

Results for CSc1ccc(CN(C)C(=O)C(Cc2ccccc2)NC(=O)c2ccccc2)cc1 (stereo not given) ?
Cycloheximide cs: 39.5*; Pf growth 48h: -11.0%; Shiga inhibitor: 65.1*; Pf growth 96h: inconclusive; HCMV inh: -66.7*

How did O=C(NC1CCCCC1)N1CCN(c2ccccc2Cl)CC1 do in these assays?
Cycloheximide cs: 10.1; Pf growth 48h: 29.5%; Shiga inhibitor: 19.9; Pf growth 96h: 46.3%; HCMV inh: 0.2

What do the screens show for `CSc1nsc(/C=C/Nc2ccc(C(=O)O)cc2)c1C#N`?
Cycloheximide cs: 6.9; Pf growth 48h: inconclusive; Shiga inhibitor: 37.8; Pf growth 96h: -10.7%; HCMV inh: -1.5

What do the screens show for `N#CCc1nn(-c2ccc(Cl)cc2)c(N)c1C#N`?
Cycloheximide cs: 1.4; Pf growth 48h: -5.6%; Shiga inhibitor: -3.5; Pf growth 96h: 13.1µM*; HCMV inh: 37.4

Results for CC(CNC(=O)CCn1c(=O)c2cccn2c2ccc(F)cc21)c1ccccc1 (stereo not given) ?
Cycloheximide cs: 6.3; Pf growth 48h: inconclusive; Shiga inhibitor: -10.0; Pf growth 96h: 13.1µM*; HCMV inh: inconclusive

Results for O=C(N/N=C/c1cc(Br)cc(Br)c1O)c1cccc(N2CCCC2=O)c1 ?
Cycloheximide cs: -2.0; Pf growth 48h: 75.0%; Shiga inhibitor: -5.1; Pf growth 96h: 10.4µM*; HCMV inh: -99.1*

How did CCOC(=O)Cc1c(C)[nH]c(=S)[nH]c1=O do in these assays?
Cycloheximide cs: 0.8; Pf growth 48h: 1.31µM*; Shiga inhibitor: 3.1; Pf growth 96h: -28.9%; HCMV inh: -17.9

How did O=c1[nH]nc(SCCS(=O)(=O)c2ccc(F)cc2)n1-c1ccccc1 do in these assays?
Cycloheximide cs: 12.2*; Pf growth 48h: inconclusive; Shiga inhibitor: -10.6; Pf growth 96h: -23.1%; HCMV inh: -79.5*

Results for CC1CCCCN1c1nnc(NC(=O)c2cc(-c3ccc(Br)cc3)on2)s1 (stereo not given) ?
Cycloheximide cs: -1.1; Pf growth 48h: 3.1%; Shiga inhibitor: -2.9; Pf growth 96h: -21.1%; HCMV inh: -6.0

How did O=C(Nc1nnc([C@@H]2C[C@H](O)[C@@H](CO)O2)s1)c1cccs1 do in these assays?
HCMV inh: -4.4
